# Screening results as filed in PubChem BioAssay.
# USP7 block – inhibitors of human USP7 deubiquitinase. purified USP7, Ub-rhodamine cleavage fluorescence. inhibition, % at 20 µM. hit rate 0.3% among 47,000
# UCHL1 inh – blocks human UCHL1 ubiquitin-rhodamine cleavage; AID 1645859; purified UCHL1, Ub-rhodamine cleavage fluorescence; P09936; inhibition, % at 20 µM; hit rate 0.2% among 47,000
# USP10 inh – inhibitors of human USP10 deubiquitinase. Q14694. purified USP10, Ub-rhodamine fluorescence, 60 min. inhibition, % at 20 µM. hit rate 1.1% among 47,000. AID 1645856
# USP8 block – blocks human USP8 ubiquitin-rhodamine cleavage. hit rate 4.2% among 47,000. inhibition, % at 20 µM. purified USP8, Ub-rhodamine cleavage fluorescence, 30 min. P40818. AID 1645853
# OTUD3 block – blocks human OTUD3 ubiquitin-rhodamine cleavage; purified OTUD3, Ub-rhodamine fluorescence, 2 h; inhibition, % at 25 µM; hit rate 0.7% among 47,000; AID 1645858
# Target sequence (Q5T2D3 whole entry, looked up): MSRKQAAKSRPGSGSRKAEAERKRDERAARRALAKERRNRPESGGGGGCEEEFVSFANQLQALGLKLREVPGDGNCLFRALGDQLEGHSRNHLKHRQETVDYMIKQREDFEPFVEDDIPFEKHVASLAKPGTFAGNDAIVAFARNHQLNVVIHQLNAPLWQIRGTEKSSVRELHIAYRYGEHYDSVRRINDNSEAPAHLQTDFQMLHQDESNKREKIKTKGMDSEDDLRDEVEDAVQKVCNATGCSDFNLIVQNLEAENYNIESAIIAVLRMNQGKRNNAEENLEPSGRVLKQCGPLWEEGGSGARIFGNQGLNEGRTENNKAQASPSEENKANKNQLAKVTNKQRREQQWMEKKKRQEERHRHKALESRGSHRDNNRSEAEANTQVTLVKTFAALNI
# An asterisk follows results filed as active; . = not tested or not shown. An excerpt weighted towards active compounds, which were near 4.9% of everything screened. No stated cut-off is given here; in the data, active means inhibition above about 30%; inactive means the rest.
SMILES,USP7 block,UCHL1 inh,USP10 inh,USP8 block,OTUD3 block
COc1ccc2cc(CNCC3CCCO3)c(=O)[nH]c2c1 (stereo unspecified),0.0,-0.7,0.1,-3.3,-7.5
Cc1cc(C)nc(SCc2cc(=O)n3[nH]c(C)c(-c4ccccc4)c3n2)n1,9.5,2.0,12.6,-108.0,14.0
Cc1cc(NC(=O)CSc2nnc(-c3ccc4c(c3)OCCO4)o2)no1,-0.1,0.5,-4.4,31.0*,-0.9
COc1cc(NS(=O)(=O)c2ccc(NC(=O)COc3ccc(C)cc3Br)cc2)nc(OC)n1,-41.8,0.0,38.0*,3.0,-0.8
Cc1cccc(NC(=O)Nc2ccc(C)n(CC(=O)N3CCCCC3)c2=O)c1,1.2,1.6,-3.8,4.7,-1.2
O=C(Cn1ncc2c(=O)oc3ccccc3c21)NCc1ccc2c(c1)OCO2,14.7,5.4,16.5,42.3*,22.8
COc1cccc(N2C(=O)N3CCc4c([nH]c5ccc(OC)cc45)[C@@]3(C)C2=O)c1,7.3,8.3,8.6,15.0,9.8
O=C(Nc1cc(F)c2nc(N3CCOCC3)ccc2c1)C1CCCC1,-5.5,-0.9,-3.2,56.6*,-9.0
Fc1cc2c(c(CSc3nnc4ccccn34)c1)OC(c1ccccc1)OC2 (stereo unspecified),-36.5,4.4,9.0,48.5*,9.4
COc1cccc(C2c3[nH]c4ccccc4c3C[C@@H]3C(=O)N(CC(O)c4ccccc4)CC(=O)N23)c1 (stereo partly specified),9.6,7.5,21.6,31.5*,-20.9
Cc1ccc(-n2ncc3c(O)c(C(=O)Nc4ccccc4F)c(=O)[nH]c32)cc1,-14.2,1.7,18.4,83.3*,14.0
CCc1ccc2ncc(S(=O)(=O)c3ccccc3)c(N3CCCC3)c2c1,0.1,-0.7,-2.2,36.5*,-5.8
N#Cc1cc(NC(=O)c2ccccc2)c(=O)n2ccccc12,-22.2,-18.8,-3.7,-26.7,2.5
O=C(Nc1ccccc1)C1COc2ccccc2C1 (stereo unspecified),0.1,-2.6,3.5,0.5,0.2
Cn1cc(-c2cnc(-c3ccccc3)nc2)cc1C(=O)NC1CC1,4.5,0.0,3.0,4.0,2.6
O=C(COC(=O)c1cc2ccccc2cc1O)Nc1ccc(Cl)cn1,-0.6,-10.9,-7.6,36.8*,0.4
O=C(NCCCN1CCN(c2ccc(F)cc2)CC1)c1ccc2c(=O)n(CCc3ccccc3)c(=O)[nH]c2c1,5.8,-0.1,3.2,30.4*,28.8
CC(C)CCNC(=O)c1ccc2ccnc(N3CCN(c4ccccc4F)CC3)c2c1,-0.1,4.0,-7.6,66.9*,-20.3
CCOC(=O)c1noc2nc(C)nc(NCc3ccccc3OC)c12,1.8,3.2,-2.1,43.3*,8.9
O=C(Nc1nc2c(ccc3ccccc32)s1)c1cccc(Br)c1,8.5,0.0,-1.8,35.6*,2.5
O=C(O)c1ccc(NCc2nc3ccccc3n2CCOc2ccccc2)cc1,-0.5,0.3,7.7,17.2,8.8
COc1ccc(-c2nc(-c3cn(-c4ccccc4)nn3)no2)c(OC)c1,5.0,1.8,20.4,38.3*,34.5*
COc1cccc(NC(=O)Cn2cc(C(=O)c3ccc(C)cc3)c(=O)c3cc(Cl)ccc32)c1,34.9*,12.6,42.8*,72.6*,0.1
O=C(CCc1ccc(S(=O)(=O)N2CCOCC2)cc1)Nc1ccc2c(c1)OCCO2,5.6,0.0,5.9,-6.5,-7.8
O=C(CSc1ncnc2ccccc12)NC1CCCC1,2.4,1.3,2.0,-0.6,11.9
SMILES,USP7 block,UCHL1 inh,USP10 inh,USP8 block,OTUD3 block
CC(=O)c1cccc(NC(=O)c2sc3nc(-c4cccc([N+](=O)[O-])c4)cn3c2C)c1,0.8,6.7,13.9,57.8*,18.0
CCN1C[C@@H]2C[C@]2(c2ccccc2OC)C(=O)c2ncccc21,-8.0,1.5,-4.1,93.8*,-20.0
CCc1ccc(OCC(=O)Nc2cccc(-c3nc4ccccc4s3)c2)cc1,2.7,1.5,4.9,-7.2,5.4
COc1ccc(OC)c(-n2c(SCC(=O)N3CCc4ccccc43)nnc2-c2cccc(S(=O)(=O)N(C)C)c2)c1,8.4,10.2,6.8,10.9,32.0*
CCn1cc(C(=O)Nc2ccc(C)cc2)c(S(=O)(=O)N2CCCCCC2)n1,-4.2,7.0,-1.0,-154.4,8.3
Cc1sc(NC(=O)CN2CCc3ccccc3C2)nc1-c1ccc2c(c1)CCN2C(=O)C1CCCCC1,-9.7,-2.4,-7.4,76.2*,-26.0
O=C(Nc1ccc(-c2cn3ccccc3n2)cc1)C1C=C2C=C(Br)C=CC2OC1=O (stereo unspecified),5.0,3.3,5.4,4.8,42.6*
Cc1ccc(C)c(CNS(=O)(=O)c2ccc(-c3cc(C)no3)s2)c1,6.4,0.9,-0.2,8.3,12.4
O=C(CN1C(=O)C(C(=O)N2CCCCC2)Sc2ccccc21)N1CCCCC1 (stereo unspecified),-2.2,0.1,-2.7,5.7,1.9
COc1cc2nc(CN3CCN(c4ccccc4F)CC3)[nH]c(=O)c2cc1OC,1.2,0.8,-4.8,-1.9,4.7
COc1cc2c(=O)c(C(=O)c3ccc(F)cc3)cn(CC(=O)Nc3ccc(F)cc3)c2cc1OC,6.6,2.5,22.3,5.9,3.3
COc1cccc(C2CCNc3ccccc3N2)c1 (stereo unspecified),-18.6,-4.4,-7.8,74.0*,-22.3
Oc1sc(C=Nc2ccc(F)cc2)c2ccccc12,-18.0,3.0,0.2,67.7*,-1.2
COc1ccc(CC(=O)Nc2cc(F)c3nc(N4CCOCC4)ccc3c2)cc1,0.6,-2.9,2.9,48.8*,-5.9
Cc1ccc(Cl)cc1NC(=O)c1cc(-c2ccccn2)n[nH]1,17.4,2.1,22.8,19.3,-7.6
COc1ccccc1N(Cc1ccccc1)S(=O)(=O)c1cccc(C(=O)Nc2ncc(C)s2)c1,-9.5,-5.0,-2.9,-3.0,-10.9
COc1ccc([C@@H]2CN(S(=O)(=O)c3ccc(OC)cc3)C[C@H]2c2ccn[nH]2)cc1,2.9,1.1,1.0,-45.6,-6.1
COc1ccc(CC(=O)OCC(=O)N2c3ccccc3NC(=O)C2(C)C)cc1,-17.6,10.1,9.4,32.9*,7.2
O=C(Nc1cccc(-c2nnco2)c1)NC1CCCCCC1,4.4,0.8,-1.1,0.5,3.0
Cc1c(Cl)cccc1NC(=O)Cn1cc(C(=O)C2CC2)c2ccccc21,35.7*,3.5,48.9*,86.5*,-4.1
COc1cccc(O[C@@H]2C[C@@H](N)[C@H](N3CCOCC3)[C@H]2O)c1,7.0,-1.2,1.5,-25.8,-2.4
CCCn1c(NC(=O)Cc2coc3cc(OC)ccc23)nc2ccccc21,-20.7,-7.6,-2.3,60.9*,-19.9
COc1ccc(-c2nc3c(c(=O)c4ccccc4n3C)c(=O)n2CC(C)C)cc1,10.5,2.2,8.5,12.1,7.6
COc1ccccc1[C@]12C[C@H]1CN(C(=O)Nc1ccncc1)c1cccnc1C2=O,1.3,-2.2,0.0,-10.0,12.9
CC(C)(C)c1nn(-c2ccccc2)c2[nH]c(=O)c(CNCc3cccnc3)cc12,-1.5,1.9,2.5,5.0,11.3
O=C(Nc1c(C(=O)N2CCCCCC2)oc2ccccc12)C1CCCC1,-112.8,0.5,1.9,31.6*,20.0
